{
  "source": "PubChem BioAssay AID651598",
  "about": "(Sanford-Burnham Center for Chemical Genomics, 2012)",
  "note": "Where “and” joins values, the source holds several entries; their conditions need not be identical. Equal values may be shown once.",
  "data": [
    {"target": "C-X-C chemokine receptor type 6 (Homo sapiens) (UniProt O00574)", "sequence (O00574 whole entry, looked up)": "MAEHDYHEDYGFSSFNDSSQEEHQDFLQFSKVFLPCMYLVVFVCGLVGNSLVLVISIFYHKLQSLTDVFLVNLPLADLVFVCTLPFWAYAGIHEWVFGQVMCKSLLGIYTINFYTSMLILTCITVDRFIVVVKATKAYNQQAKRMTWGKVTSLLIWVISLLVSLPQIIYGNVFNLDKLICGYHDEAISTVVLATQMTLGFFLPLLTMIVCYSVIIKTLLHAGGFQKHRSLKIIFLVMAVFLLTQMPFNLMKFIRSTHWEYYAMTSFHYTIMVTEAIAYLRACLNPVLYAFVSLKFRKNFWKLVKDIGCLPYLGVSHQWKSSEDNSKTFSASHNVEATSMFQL", "assay": "apelin receptor (APJ) antagonists, SAR follow-up, counter-screen for CXCR6 antagonist project, cell-based, beta-arrestin, DiscoveRx, panel, CHO-K1 (AID 651598)", "conditions": "CHO-K1 PathHunter beta-arrestin luminescence, antagonist mode; run 2, at 80 µM (top of the series)", "values": [
      {"smiles": "COc1cc(C(=O)NC2CC3CCC(C2)N3CC(=O)Nc2ccccc2)cc(OC)c1OC", "note": "(stereo not drawn)", "inhibition": "48.5% and 18.7%"},
      {"smiles": "COc1cc(C(=O)NC2CC3CCCC(C2)N3CC(=O)Nc2ccccc2)cc(OC)c1OC", "note": "(stereo not drawn)", "inhibition": "88.2% and 52.1% and 24.9%"},
      {"smiles": "COc1cc(C(=O)NC2CCN(CC(=O)Nc3ccccc3)CC2)cc(OC)c1OC", "inhibition": "25.1%"}
    ]}
  ]
}
